# From PubChem BioAssay AID1159580 (chemical genetic matrix, 2015)
# The campaign covered roughly 5,500 compounds. About 2,000 (36%) were called active. About 18% were inconclusive and are not listed. This is one part of the list. A number with no mark means an inactive call. Rule as the data show it: active = normalized growth mostly below about 0.91 (no sharp cut-off); inconclusive = no clear call, values can overlap the other calls; inactive = mostly above about 0.92.
# Test: chemical genetic growth profiling, strain panel (AID 1159580);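 also: tested at 20 µM; growth read once vehicle control cultures reached saturation at 30 °C; 1 = growth at the plate median or of vehicle wells; lower values mean less growth of the strain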
# Details: S. cerevisiae deletion strains, growth OD
# [1] = locus YHR030C, strain SLT2, hits give low values
# [2] = locus YHR079C, strain IRE1, hits give low values
# [3] = locus YJL095W, strain BCK1, hits give low values
# [4] = locus YJR066W, strain TOR1, hits give low values
# [5] = locus YLR113W, strain HOG1, hits give low values
# [6] = locus YNL183C, strain NPR1, hits give low values
# [7] = locus YOR231W, strain MKK1, hits give low values
# [8] = locus YPL256C, strain CLN2, hits give low values
smiles,measurement,setting,value
CC(C)CC(NC(=O)CCN)C(=O)O (centres undefined),normalized growth,[1],0.976
same,normalized growth,[2],0.964
same,normalized growth,[3],0.974
same,normalized growth,[4],0.896
same,normalized growth,[5],0.986
same,normalized growth,[6],0.886
same,normalized growth,[7],0.993
same,normalized growth,[8],0.975
NCCCN=c1ccc2c3c1c(O)c1c(O)ccc(=O)c1c3[nH]n2CCNCCO,normalized growth,"locus YAR019C, strain CDC15, hits give low values",0.984
same,normalized growth,"locus YBL105C, strain PKC1, hits give low values",0.977
same,normalized growth,"locus YBR135W, strain CKS1, hits give low values",0.986
same,normalized growth,"locus YBR136W, strain MEC1, hits give low values",0.97
same,normalized growth,"locus YBR160W, strain CDC28, hits give low values",0.982
same,normalized growth,"locus YDL017W, strain CDC7, hits give low values",0.976
same,normalized growth,"locus YDL028C, strain MPS1, hits give low values",0.976
same,normalized growth,"locus YDL101C, strain DUN1, hits give low values",0.969
same,normalized growth,"locus YDL108W, strain KIN28, hits give low values",0.978
same,normalized growth,"locus YDL132W, strain cdc53, hits give low values",0.979
same,normalized growth,"locus YDL214C, strain PRR2, hits give low values",0.993
same,normalized growth,"locus YDR052C, strain DBF4, hits give low values",0.976
same,normalized growth,"locus YDR054C, strain cdc34, hits give low values",0.974
same,normalized growth,"locus YDR226W, strain ADK1, hits give low values",0.984
same,normalized growth,"locus YDR477W, strain SNF1, hits give low values",0.977
same,normalized growth,"locus YER123W, strain YCK3, hits give low values",0.978
same,normalized growth,"locus YER133W, strain GLC7, hits give low values",0.977
same,normalized growth,"locus YFL009W, strain cdc4, hits give low values",0.982
same,normalized growth,"locus YFL029C, strain CAK1, hits give low values",0.986
same,normalized growth,"locus YFR003C, strain YPI1, hits give low values",0.973
same,normalized growth,"locus YFR019W, strain FAB1, hits give low values",0.948
same,normalized growth,"locus YFR028C, strain CDC14, hits give low values",0.981
same,normalized growth,"locus YGR040W, strain KSS1, hits give low values",0.977
same,normalized growth,"locus YGR052W, strain FMP48, hits give low values",0.984
same,normalized growth,"locus YGR092W, strain DBF2, hits give low values",0.688
same,normalized growth,[1],1.03
same,normalized growth,[2],1.01
same,normalized growth,"locus YHR082C, strain KSP1, hits give low values",1.05
same,normalized growth,"locus YHR205W, strain SCH9, hits give low values",0.916
same,normalized growth,"locus YIL147C, strain SLN1, hits give low values",0.969
same,normalized growth,[3],0.893
same,normalized growth,"locus YJL128C, strain PBS2, hits give low values",0.957
same,normalized growth,"locus YJL157C, strain FAR1, hits give low values",0.994
same,normalized growth,"locus YJR016C, strain ILV3, hits give low values",0.982
same,normalized growth,"locus YJR066W, strain TOR1 (second series), hits give low values",0.964
same,normalized growth,[4],1.01
same,normalized growth,"locus YKL048C, strain ELM1, hits give low values",0.94
same,normalized growth,"locus YKL067W, strain YNK1, hits give low values",0.983
same,normalized growth,"locus YKL101W, strain HSL1, hits give low values",0.957
same,normalized growth,"locus YKL193C, strain SDS22, hits give low values",0.971
same,normalized growth,"locus YKL203C, strain TOR2, hits give low values",1.01
same,normalized growth,[5],0.982
same,normalized growth,"locus YLR133W, strain CKI1, hits give low values",0.993
same,normalized growth,"locus YLR403W, strain SFP1, hits give low values",0.916
same,normalized growth,"locus YML070W, strain DAK1, hits give low values",0.956
same,normalized growth,"locus YMR001C, strain CDC5, hits give low values",0.984
same,normalized growth,"locus YMR205C, strain PFK2 (second series), hits give low values",1
same,normalized growth,"locus YMR277W, strain FCP1, hits give low values",0.975
same,normalized growth,"locus YNL006W, strain LST8, hits give low values",0.989
same,normalized growth,"locus YNL020C, strain ARK1, hits give low values",0.992
same,normalized growth,"locus YNL161W, strain CBK1, hits give low values",0.986
same,normalized growth,[6],1
same,normalized growth,"locus YNL207W, strain RIO2, hits give low values",0.975
same,normalized growth,"locus YNL222W, strain SSU72, hits give low values",0.995
same,normalized growth,"locus YNL307C, strain MCK1 (second series), hits give low values",0.82
same,normalized growth,"locus YOL078W, strain AVO1, hits give low values",0.971
same,normalized growth,"locus YOL136C, strain PFK27, hits give low values",0.965
same,normalized growth,"locus YOR061W, strain CKA2, hits give low values",0.874
same,normalized growth,"locus YOR119C, strain RIO1, hits give low values",1
same,normalized growth,[7],0.996
same,normalized growth,"locus YOR329C, strain SCD5, hits give low values",0.975
same,normalized growth,"locus YPL031C, strain PHO85, hits give low values",0.96
same,normalized growth,"locus YPL153C, strain RAD53, hits give low values",0.97
same,normalized growth,"locus YPL204W, strain HRR25, hits give low values",0.951
same,normalized growth,"locus YPL209C, strain IPL1, hits give low values",0.98
same,normalized growth,[8],1.16 [resistant] (active)
same,normalized growth,"locus YPR025C, strain CCL1, hits give low values",0.979
same,normalized growth,"locus YPR106W, strain ISR1, hits give low values",0.976
same,normalized growth,"locus YPR111W, strain DBF20, hits give low values",0.979
same,normalized growth,"strain NNK1, hits give low values",0.978
same,normalized growth,"strain TSCII, hits give low values",0.981
